Screening results: PubChem BioAssay, National Center for Advancing Translational Sciences (NCATS)
HT1080 IDH1KD tx – HT-1080 IDH1 knockdown cell toxicity (counter line). HT-1080 IDH1 knockdown viability, ATP luminescence, 48 h. Potency, µM (highest dose often 46.1 µM), actives largely listed as cytotoxic. 360,000 compounds, 2% hits. AID 686971
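After a 2 h attachment period, IDH1KD HT-1080 cells took pin-transferred compound for 48 h at 37 °C; ATP-based luminescence after 10 min room-temperature reagent incubation reported viability.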
DT40 TDP1 no CPT – qHTS for Inhibitors of human tyrosyl-DNA phosphodiesterase 1 (TDP1): qHTS in cells in absence of CPT | DT40 Tdp1-/- hTDP1 cells, no CPT, ATP luminescence, 48 h | Potency, µM (top dose mostly 46.2 µM), actives largely listed as inhibitors | 420,000 compounds, 15% hits | AID 686978, 2013; also: nearly all actives have a fitted effect of over 55% in size
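DT40 Tdp1-/-;hTDP1 cells, no CPT (DMSO vehicle only), 400 cells/well; compounds pin-transferred; ≥48 hr, 37 °C; CellTiter-Glo 30 min RT dark, luminescence read.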
IL1B secr inh – inhibitors of inflammasome signaling (IL-1 beta secretion). AID 743279. THP-1 LPS/ATP IL-1B secretion, AlphaLISA, 16 h; active compounds read low. 360,000 compounds, 4.7% hits. activity change, % at 57.5 µM; in the data active = activity change below about -50%; inconclusive = mostly about -30% to -49%
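THP-1 cells pretreated 1 hr with compounds (up to 57.5 uM final), then stimulated with LPS (250 ng/mL final) plus ATP (1.25 mM final); secreted IL-1B measured by AlphaLISA after 16 hr, decreased signal indicating inhibition.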
DT40 TDP1 CPT – growth inhibition of DT40 Tdp1-/-;hTDP1 cells with camptothecin (screen for TDP1 inhibitors); chicken DT40 Tdp1-/-;hTDP1 cells + 20 nM CPT, ATP luminescence, 48 h; Potency, µM (doses to about 46.2 µM), most hits filed as inhibitors; 420,000 compounds, 12% hits; AID 686979; also: nearly all actives have a fitted effect of over 55% in size
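Chicken DT40 Tdp1-/- cells complemented with human TDP1, 400 cells/well, exposed to compounds plus 20 nM camptothecin for at least 48 h at 37 C; viability read as ATP content by CellTiter-Glo luminescence.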
HT1080NT lethal – kills 2HG-producing HT-1080-NT fibrosarcoma cells. HT-1080-NT fibrosarcoma viability, CellTiter-Glo ATP luminescence, 48 h. Potency, µM (series often up to 46.1 µM), most hits filed as cytotoxic. 360,000 compounds, 1.6% hits. AID 686970;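 also: NT is the 2HG producing partner of a matched IDH1 knockdown line; nearly all actives have a fitted effect of over 55% in size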
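HT-1080-NT; 750 cells/well; 5% FBS RPMI; 48 h compound, 37 degrees C; CellTiter-Glo luminescence; curve fitting and curve-class assignment.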
ELG1 repair inh – ELG1-dependent DNA repair inhibition. 330,000 compounds, 2.3% hits. Potency, µM (titrated, usually from 46.1 µM), actives largely listed as inhibitors. AID 504467. HEK293T ELG1-luciferase reporter, luminescence, 16 h; DNA damage induced by 5-fluorouridine; also: nearly all actives have a fitted effect of over 55% in size
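Step one: seed 2,000 cells per well. Step two: pin-transfer compound or DMSO alongside 5-fluorouridine. Step three: incubate 16 hr, 37 °C, 5% CO2. Step four: add ONE-Glo, wait 30 min, read luminescence.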
Hits are given with their value; [ ] = another dose, or the depositor's remark. Most compounds without a hit are left out; they make up all but 19% or so of the library. Unless noted, calls follow the shape of the dose curve; as a rule, active = well fitted curve in the direction sought with a large enough effect; inconclusive = small, poorly fitted or top-dose-only effect, or another doubt; inactive = no such curve, though single readings can be large; an effect the other way counts as inactive or inconclusive.

CCOc1ccc(/C=C/c2[nH]c(=O)[nH]c(=O)c2[N+](=O)[O-])cc1 was read as HT1080 IDH1KD tx inactive, DT40 TDP1 no CPT inactive, IL1B secr inh inactive, DT40 TDP1 CPT inactive, HT1080NT lethal inactive and ELG1 repair inh inactive.
`COc1ccc(O)c(C(=O)c2cnc3nc4ccccc4n3c2)c1` gave HT1080 IDH1KD tx inactive, DT40 TDP1 no CPT 20.6µM, IL1B secr inh inactive, DT40 TDP1 CPT 14.6µM, HT1080NT lethal inactive and ELG1 repair inh inconclusive.
Screening COCCN(CCOC)c1nc(-c2ccccc2)nc2ccccc12 returned HT1080 IDH1KD tx inactive, DT40 TDP1 no CPT inconclusive, IL1B secr inh inconclusive, DT40 TDP1 CPT inconclusive, HT1080NT lethal inactive and ELG1 repair inh 25.9µM.
`C=C(C)[C@@H]1C2=CC(C(=O)OC)=C(C[C@@H](C(=C)C)[C@H]3O[C@H]3C3=C[C@H]1OC3=O)O2` gave HT1080 IDH1KD tx 3.5µM, DT40 TDP1 no CPT 1.1µM, DT40 TDP1 CPT 1.1µM and HT1080NT lethal 4µM.
For Cc1cccc(Nc2nnc(SCC(=O)NC3CCCc4ccccc43)s2)c1C (stereo not drawn) the results were HT1080 IDH1KD tx inactive, DT40 TDP1 no CPT 8.2µM, IL1B secr inh inconclusive, DT40 TDP1 CPT 15µM, HT1080NT lethal inactive and ELG1 repair inh inconclusive.
`O=C(Cn1nc(-c2ccccc2)oc1=O)OCC(=O)c1ccc(F)c(F)c1` gave HT1080 IDH1KD tx inactive, DT40 TDP1 no CPT inactive, IL1B secr inh inactive, DT40 TDP1 CPT inactive, HT1080NT lethal inactive and ELG1 repair inh inactive.
For COC(=O)[C@@]1(C(C)C)N=C(c2cc(OC)c(OC)c(OC)c2)[C@]2(O1)C(=O)N(C)c1ccc(Br)cc12 the results were HT1080 IDH1KD tx inconclusive, DT40 TDP1 no CPT inconclusive, IL1B secr inh inactive, DT40 TDP1 CPT inconclusive and HT1080NT lethal inconclusive.
`CCCn1nc(C(=O)Nc2cc(S(=O)(=O)Nc3ccc(OC)cc3)ccc2O)c2ccccc2c1=O` gave HT1080 IDH1KD tx inconclusive, DT40 TDP1 no CPT inconclusive, IL1B secr inh inactive, DT40 TDP1 CPT inconclusive, HT1080NT lethal inconclusive and ELG1 repair inh 16µM.
For Cn1c(=O)c2cc(C(=O)N3CCN(c4cccc(C(F)(F)F)c4)CC3)sc2c2ccccc21 the results were DT40 TDP1 no CPT 3.7µM and DT40 TDP1 CPT inconclusive.
For O=C(NCCc1ccccn1)c1cc(-c2ccc(Cl)c(Cl)c2Cl)nc2ccccc12 the results were HT1080 IDH1KD tx inconclusive, DT40 TDP1 no CPT 18µM, IL1B secr inh inactive, DT40 TDP1 CPT inconclusive, HT1080NT lethal inactive and ELG1 repair inh inconclusive.
For CC(C)n1c(N2CCN(CC(=O)NCc3cccs3)CC2)nc2ccccc21 the results were HT1080 IDH1KD tx inactive, DT40 TDP1 no CPT inconclusive, IL1B secr inh inactive, DT40 TDP1 CPT inconclusive, HT1080NT lethal inactive and ELG1 repair inh inactive.
For CCC(C)[C@H](NC(=O)Nc1ccc(Oc2ccccc2)cc1)C(=O)O (stereo partly drawn) the results were HT1080 IDH1KD tx inactive, DT40 TDP1 no CPT inactive, IL1B secr inh inactive, DT40 TDP1 CPT inactive, HT1080NT lethal inactive and ELG1 repair inh inactive.
For COCCCNC(=O)c1ccc(Cn2c(SCc3ccc(F)cc3)nc3cccnc32)cc1 the results were DT40 TDP1 no CPT 15µM and DT40 TDP1 CPT inconclusive.
Screening Cc1cc(C)nc(-n2nc(C)c(Br)c2Nc2ccc(Br)cc2)n1 returned HT1080 IDH1KD tx inactive, DT40 TDP1 no CPT inconclusive, IL1B secr inh inconclusive, DT40 TDP1 CPT inconclusive, HT1080NT lethal inactive and ELG1 repair inh inconclusive.
For Cn1cc(C(=O)c2cccc(Cl)c2)cc1C#N the results were HT1080 IDH1KD tx inactive, DT40 TDP1 no CPT inactive, IL1B secr inh inactive, DT40 TDP1 CPT inactive, HT1080NT lethal inactive and ELG1 repair inh inactive.
Screening CC(Oc1ncnc2ccccc12)C(=O)Nc1cccc(S(=O)(=O)N2CCOCC2)c1 (stereo not drawn) returned HT1080 IDH1KD tx inactive, DT40 TDP1 no CPT inactive, IL1B secr inh inactive, DT40 TDP1 CPT inactive, HT1080NT lethal inactive and ELG1 repair inh inactive.
`Cc1ccc(C(=O)N(C)CCOc2ccccc2)cc1S(=O)(=O)N1CCOCC1` gave HT1080 IDH1KD tx inactive, DT40 TDP1 no CPT inconclusive, IL1B secr inh inactive, DT40 TDP1 CPT inconclusive, HT1080NT lethal inactive and ELG1 repair inh inactive.
CCCNC(=O)c1c(CSc2ccc(Cl)cc2)noc1C(=O)NCc1ccccc1 was read as HT1080 IDH1KD tx inactive, DT40 TDP1 no CPT inconclusive, IL1B secr inh inconclusive, DT40 TDP1 CPT inconclusive and HT1080NT lethal inactive.
`S=c1[nH]c2cc(-c3ccccc3)ccc2o1` gave HT1080 IDH1KD tx inactive, DT40 TDP1 no CPT inactive, IL1B secr inh inactive, DT40 TDP1 CPT inactive, HT1080NT lethal inactive and ELG1 repair inh inconclusive.
For Cc1ccc(NC(=O)Nc2ccc(F)c(Cl)c2)cc1 the results were HT1080 IDH1KD tx inactive, DT40 TDP1 no CPT 23µM, IL1B secr inh inactive, DT40 TDP1 CPT inconclusive, HT1080NT lethal inactive and ELG1 repair inh inconclusive.
For Cc1sc2nc(CN3CCOCC3)nc(N3CCOCC3)c2c1C the results were HT1080 IDH1KD tx inactive, DT40 TDP1 no CPT inconclusive, IL1B secr inh inactive, DT40 TDP1 CPT inactive, HT1080NT lethal inactive and ELG1 repair inh inconclusive.
O=C(Cc1ccsc1)NCC(=O)Nc1ccccc1Br was read as HT1080 IDH1KD tx inactive, DT40 TDP1 no CPT inactive, IL1B secr inh inactive, DT40 TDP1 CPT inactive, HT1080NT lethal inactive[9.24 µM] and ELG1 repair inh inactive.
For Cc1ccc(S(=O)(=O)N2C[C@H]3[C@H]4C(=O)N(C)C(=O)[C@H]4CC(=O)[C@H]3[C@@H]2c2ccccc2F)cc1 the results were HT1080 IDH1KD tx inactive, DT40 TDP1 no CPT inactive, IL1B secr inh inactive, DT40 TDP1 CPT inactive and HT1080NT lethal inconclusive.
Screening CCOC(=O)c1sc(NC(=O)C(CC)OC(=O)c2ccco2)nc1C (stereo not drawn) returned HT1080 IDH1KD tx inactive, DT40 TDP1 no CPT inactive, IL1B secr inh -84, DT40 TDP1 CPT inactive, HT1080NT lethal inactive and ELG1 repair inh inactive.
CCN(CC)S(=O)(=O)c1cc(NC(=O)c2cc([N+](=O)[O-])ccc2N2CCOCC2)ccc1C was read as HT1080 IDH1KD tx inactive, DT40 TDP1 no CPT 16µM, IL1B secr inh inactive, DT40 TDP1 CPT inconclusive, HT1080NT lethal inactive and ELG1 repair inh inconclusive.
CNc1cc(C(=O)O)nc2ccccc12 was read as DT40 TDP1 no CPT 1.1µM and DT40 TDP1 CPT 0.89µM.
Screening Nc1ccccc1SCC(=O)Nc1ccc2c(c1)OCCO2 returned HT1080 IDH1KD tx inconclusive, DT40 TDP1 no CPT inactive, IL1B secr inh inactive, DT40 TDP1 CPT inactive, HT1080NT lethal inactive and ELG1 repair inh inconclusive.
Screening O=C(NNC(=S)Nc1ccc(Cl)cc1)c1ccccc1 returned HT1080 IDH1KD tx inactive, DT40 TDP1 no CPT inconclusive, IL1B secr inh inactive, DT40 TDP1 CPT inactive, HT1080NT lethal inactive and ELG1 repair inh inconclusive.
